PubChem BioAssay
Unmarked numbers belong to inactive results. The rule behind the calls is not given here. Where a SMILES comes first, the peptide text is derived from it. The star is where a group is joined. Boc = CC(C)(C)OC(=O)*

Target: Pantothenate synthetase (Mycobacterium tuberculosis (strain ATCC 25618 / H37Rv)) (UniProt P9WIL5)
Test: Coupled enzyme confirmation of inhibitors against recombinant Mtb PanC (AID 375);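 note: 0% = full reaction with vehicle and 100% = no enzyme background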
Conditions: coupled enzyme assay; at 10 µM, hits give high values

Pantothenate synthetase (Mycobacterium tuberculosis (strain ATCC 25618 / H37Rv)), sequence (P9WIL5 whole entry, looked up): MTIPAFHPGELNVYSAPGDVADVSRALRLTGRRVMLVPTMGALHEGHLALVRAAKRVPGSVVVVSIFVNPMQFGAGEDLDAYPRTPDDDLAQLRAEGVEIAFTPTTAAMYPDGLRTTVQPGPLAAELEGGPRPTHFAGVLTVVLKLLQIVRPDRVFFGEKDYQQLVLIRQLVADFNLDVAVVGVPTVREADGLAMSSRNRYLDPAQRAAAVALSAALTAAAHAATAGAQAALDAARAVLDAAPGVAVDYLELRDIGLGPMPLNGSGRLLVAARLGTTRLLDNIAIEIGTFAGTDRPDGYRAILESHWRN

Compound	inhibition
COC(=O)Nc1ccc(C)cc1NC(=O)OC	2%
CCOC(=O)C1CCCn2c1nc1sc3c(c1c2=O)CCCC3 (stereo not given)	0%
COc1ccc(S(=O)(=O)N2CCCC2C(=O)Nc2ccc(C)cc2)cc1 (stereo not given)	0%
O=c1cc(COn2nnc3ccc(C(F)(F)F)cc32)nc2sccn12	0%
Cc1cc(C(N)=O)c2cc(Br)ccc2n1	10%
COC(=O)Nc1sc2c(c1C(=O)N1CCOCC1)CCC(C)C2 (stereo not given)	0%
CC(=O)N1C(=O)C2(C(C#N)=C(N)Oc3cc(C)oc(=O)c32)c2ccccc21 (stereo not given)	0%
Cc1cncn1CCc1nc2c3ccccc3nc(=S)n2[nH]1	7%
CCCC(=O)N(Cc1cc2ccccc2[nH]c1=O)c1ccccc1OC	2%
CCCC(=O)Nc1cc(-c2nnc(OC)c3ccccc23)ccc1N1CCOCC1	0%
CC(C)(C)c1ccc2c(c1)OCC(C(=O)O)O2 (stereo not given)	4%
Nc1cc(C(=O)O)ccc1Nc1ccc(F)c(F)c1	5%
CCCc1nc2ccccc2c2nc(N)nn12	5%
Cc1ccc(Cn2c(SCC(N)=O)nc3c2c(=O)n(C)c(=O)n3C)cc1	0%
O=C(c1ccc2nc(N3CCCCC3)sc2c1)N1CCN(c2ccccn2)CC1	0%
O=C(NCc1ccco1)c1cnn2c(C(F)(F)F)cc(-c3ccco3)nc12	4%
CNC(=O)CC(C(=O)O)c1ccc(OC(C)C)cc1 (stereo not given)	0%
Nc1nc(-c2ccccc2)cc(C(F)(F)F)n1	5%
O=C(O)c1ccccc1S	0%
CCCCCOC(=O)CSc1nnc(-c2cc(OC)c(OC)c(OC)c2)o1	4%

Compound	inhibition
COc1ccc(Oc2nc(Oc3ccc(OC)cc3)nc(Oc3ccc(OC)cc3)n2)cc1	0%
Cc1ccc(C)c(N2CCN(C(=O)c3ccc(CS(=O)(=O)c4ccccc4C)o3)CC2)c1	8%
Cn1c(=O)n(CCN2CCOCC2)c(=O)c2c1nc1n2CCN1c1ccccc1	2%
CCOC(=O)c1ccccc1NC(=O)N1CCn2c(C)ccc2C1CC (stereo not given)	2%
CC(C)(C)OC(=O)N1CCCC1C(=O)N1CCCC1C(=O)N1CCCC1C(=O)O (stereo not drawn) (Boc-Pro-Pro-Pro-OH; configuration not given here)	3%
CCC(=O)c1ccc(OC(=O)c2ccc(Br)o2)cc1	7%
O=C(CC1Oc2ccc(Cl)cc2NC1=O)NC1CCCCCC1 (stereo not given)	6%
CN(C(=O)COc1cc(=O)n(C)c2ccccc12)c1ccc(Br)cc1	0%
CCOC(=O)c1sc(=NC(=O)c2ccc(OC)c(OC)c2)n(C)c1C	2%
Cc1ccc(S(=O)(=O)N2CCN(S(=O)(=O)N(C)C)CC2)cc1	0%
CCOC(=O)c1[nH]c(C)c(C(=O)Nc2ccc(C)c(Cl)c2)c1C	9%
COc1ccc(C2C(C(=O)N3CCCC3)c3cc(OC)c(OC)cc3C(=O)N2C)cc1 (stereo not given)	0%
CCn1c(SCC(=O)NC)nnc1C(C)C	2%
CCOC(=O)C1CCCN(c2c(NCc3ccco3)c(=O)c2=O)C1 (stereo not given)	0%
O=C(NCCC1=CCCCC1)C1CCN(C(=O)Nc2ccccc2)CC1	0%
COc1ccc(-n2c(=O)cc(N3CCN(Cc4ccccc4)CC3)[nH]c2=O)cc1	0%
O=C(O)C1CC=CCC1C(=O)NCc1ccccc1 (stereo not given)	1%
CN1CCN(c2ccc(Cl)cc2NC(=O)c2cccc(S(=O)(=O)N(C)C)c2)CC1	1%
CCOc1ccccc1C(=O)Nc1cc(=O)n(C)c(=O)n1C	10%
COc1ccc2c(c1)CCc1c(C(=O)N3CC4(C)CC3CC(C)(C)C4)noc1-2 (stereo not given)	0%
